# Mtb BioA inh = M. tuberculosis BioA enzyme inhibitors, primary screen, biochemical, plate reader, single point, HTS; 7,8-diaminopelargonic acid synthase BioA (Mycobacterium tuberculosis); purified M. tuberculosis BioA enzyme; inhibition, % at 9.99 µM; actives 0.096% (n = 360,000); in the data active = inhibition above about 40%
# BH1578 lux ind = inducers of Vibrio cholerae quorum light production without autoinducers, primary screen, BH1578 luxS cqsA deficient, single point; V. cholerae BH1578 lux reporter, luminescence, 6 h; activation, % at 18.7 µM; actives 0.16% (n = 350,000); AID 588436, 2011; in the data active = activation mostly above about 9.7%, no sharp cut-off
# FBA Mtb inh = Mtb FBA enzyme inhibitors, primary screen, biochemical, fluorescence, strain H37Rv. inhibition, % at 1 µM. purified M. tuberculosis FBA, fluorescence read-out. Fructose-bisphosphate aldolase (Mycobacterium tuberculosis (strain ATCC 25618 / H37Rv)), …. AID 588726, 2011. actives 2.3% (n = 360,000); in the data active = inhibition above about 27%;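 note: 0% = vehicle and 100% = reference inhibitor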
# Target sequence (P9WQA3 whole entry, looked up): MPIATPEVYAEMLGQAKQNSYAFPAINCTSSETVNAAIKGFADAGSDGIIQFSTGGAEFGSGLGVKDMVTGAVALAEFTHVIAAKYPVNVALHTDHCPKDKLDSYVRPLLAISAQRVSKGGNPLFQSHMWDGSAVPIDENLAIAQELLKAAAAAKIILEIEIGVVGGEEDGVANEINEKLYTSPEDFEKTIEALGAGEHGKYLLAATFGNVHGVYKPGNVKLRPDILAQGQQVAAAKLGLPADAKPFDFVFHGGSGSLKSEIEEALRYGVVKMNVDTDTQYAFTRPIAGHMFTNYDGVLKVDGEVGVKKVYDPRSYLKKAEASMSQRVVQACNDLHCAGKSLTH
# GDH-TPI counter = GDH-TPI coupling enzyme inhibitors, primary screen, artefact control for M. tuberculosis FBA inhibitor project, biochemical, absorbance, full deck. AID 588335, 2011. inhibition, % at 4.8 µM. GDH-TPI coupled enzyme counterscreen, NADH absorbance. actives 1.2% (n = 360,000); in the data active = inhibition above about 30%;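 note: 0% = DMSO wells and 100% = wells lacking the enzyme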
# * = called active by the depositor; i = inactive; . = no result given; + = active, no number. Sampled rows, rich in hits. Any-hit rate of the full collection: about 3%.
SMILES,Mtb BioA inh,BH1578 lux ind,FBA Mtb inh,GDH-TPI counter
Cc1ccc2nc(-c3ccc(NS(=O)(=O)c4ccc(F)cc4)cc3)sc2c1,0.1,i,+,37.4*
CCC(=O)N1[C@H](C(=O)NC2CCC2)[C@@H](CO)[C@@H]2Cn3c(ccc(-c4ccc(F)cc4)c3=O)[C@@H]21,-1.1,.,.,.
N/C(=N\N=C/c1ccc(-c2ccc(O)c(C(=O)O)c2)o1)N[N+](=O)[O-],2.1,-0.4,4.1,58.3*
COc1ccc(/C=C(\NC(=O)c2cccs2)C(=O)Nc2ccc(C)cc2)cc1OC,-1.0,-0.4,0.7,51.9*
Cc1cc(-c2ccc(/C=N/n3cnnc3)o2)ccc1Cl,.,0.0,-1.5,33.0*
CC1CC(=Cc2ccc([N+](=O)[O-])cc2)C(=O)O1 (centres undefined),.,i,-2.4,30.7*
O=C(O)C[C@H]1CC[C@H](NC(=O)c2ccncc2)[C@H](CO)O1,-1.4,.,.,.
Cc1ccc2nc(-c3cccc(S(=O)(=O)N(C)C)c3)cn2c1,0.0,i,4.6,4.4
c1ccc(Cn2c(-c3ccco3)nc3nc4ccccc4nc32)cc1,-1.7,-0.6,+,20.5
Cc1c(NC(=O)C(C)NCC2CCCO2)c(=O)n(-c2ccccc2)n1C (centres undefined),-0.7,-0.4,+,6.8
Cc1[nH]c2ccccc2c1/C=N/Nc1nc2ccccc2[nH]1,0.4,i,1.4,22.7
CCc1ccc(NC(=O)C(=O)c2cn(CC(=O)N3CCCCC3)c3ccccc23)cc1,-0.3,-0.2,-3.0,37.0*
CCNC(=O)Nc1ccc2c(c1)c(=O)n(C)n2Cc1ccc(Cl)cc1,13.6,-0.3,+,11.1
COc1cccc(CNC(=O)C[C@@H]2C=C[C@@H](NC(C)=O)[C@@H](CO)O2)c1,0.4,.,.,.
Cc1noc(C)c1NC(=O)N(C)C[C@@H]1Oc2c(NC(=O)c3ccncc3)cccc2C(=O)N([C@@H](C)CO)C[C@H]1C,-0.3,.,.,.
Cc1c(C(=O)OCC(=O)N2C(C)CCCC2C)oc2ccccc12 (centres undefined),2.3,-0.3,7.9,-1.7
COC(=O)Nc1ccc(C)cc1NC(=O)OC,0.5,i,4.1,6.5
Cc1ccc(N2CCCn3c2cc(C)c(C#N)c3=O)cc1Cl,-0.9,i,-1.0,15.5
Cc1noc(C)c1NC(=O)Nc1cccc2c1O[C@H](CN(C)S(=O)(=O)c1ccc(F)cc1)[C@@H](C)CN([C@@H](C)CO)C2=O,0.7,.,.,.
COc1ccc(C2CC(c3cccc([N+](=O)[O-])c3)=NN2/C(C)=C/C(C)=O)cc1 (centres undefined),0.1,i,-0.8,-4.9
O=C(Nc1ccc(F)cc1)N[C@H]1CC[C@H](CC(=O)N2CCOCC2)O[C@H]1CO,-1.7,.,.,.
Cc1ccc(C2CC(c3ccccc3)=NN2C(=O)CSc2nnc(-c3ccc(Cl)cc3)o2)o1 (centres undefined),-7.3,-0.6,-0.2,5.0
c1ccc(-c2ccc(-c3cn4c(n3)CCC4)cc2)cc1,-1.7,1.2,157.6*,0.0
CC1CCN(C(=O)CN2C(=O)c3cccc4cccc(c34)C2=O)CC1,-1.5,-0.2,21.4,35.4*
Cc1ccc(C(=O)N/N=C\c2ccc[nH]2)cc1[N+](=O)[O-],0.7,.,1.3,48.0*
SMILES,Mtb BioA inh,BH1578 lux ind,FBA Mtb inh,GDH-TPI counter
CN(Cc1ccccc1)c1ccc(S(=O)(=O)N2CCC(C(=O)O)CC2)cc1[N+](=O)[O-],0.8,i,+,0.6
NC(=O)C1=C(c2ccccc2)c2ccccc2C1=O,-0.6,42.8*,2.2,11.9
COCC(=O)Nc1ccc2c(c1)OC[C@@H](C)N(C(=O)Cc1ccccn1)C[C@H](C)[C@H](OC)CN(C)C2=O,-1.2,.,.,.
COc1ccc(CNC(=O)C2CCN(C(=O)[C@@H](CC(C)C)NC(=O)OC(C)(C)C)CC2)cc1,-1.2,16.7*,3.4,-3.2
Cc1cc(C)n(C(=O)C(C)n2nc([N+](=O)[O-])c(Br)c2C)n1 (centres undefined),.,i,1.0,-6.2
CCn1c(O)c(N=N)c2ccccc21,.,0.1,-2.0,0.9
CO[C@H]1CN(C)C(=O)c2ccc(NC(C)=O)cc2OC[C@H](C)N(C(=O)C2CC2)C[C@H]1C,0.2,.,.,.
COc1ccccc1C(=O)NCCC(=O)NCCOc1ccc(C)cc1,-1.0,-1.2,-2.0,-3.5
COc1ccc(CNC(=O)c2cc3cc(OC)ccc3oc2=O)cc1,0.2,0.4,12.0,0.8
O=C(c1ccccc1)c1cnc(Nc2ccccc2Cl)s1,1.5,i,0.8,30.8*
COC(=O)c1ccc2nc(-c3ccc(OC)c(OC)c3)c(Cc3ccccc3OC)n2c1,18.5,.,7.8,.
O=C(C[C@H]1CC[C@H]2[C@@H](COC[C@@H](O)CN2C(=O)Nc2ccc(F)cc2)O1)NC1Cc2ccccc2C1,0.2,.,.,.
CCOc1ccccc1-c1cnc(NC)cn1,-1.0,-0.5,+,19.0
c1ccc2c(c1)cc1ccc3cccc4ccc2c1c34,.,i,33.9*,8.8
O=C(O)c1ccccc1NS(=O)(=O)c1ccc(NN=Cc2ccc(F)cc2)c([N+](=O)[O-])c1,.,i,-2.3,13.3
CCN(C(=O)c1cc2c(s1)-c1ccccc1OC2)c1cc(OC)ccc1OC,-0.6,-0.4,2.2,20.8
COc1ccccc1-c1nnn(CC#N)n1,0.2,20.0*,4.2,-2.1
CC(C)(C)c1ccc(/C=C2/SC(N3CCCC3)=NC2=O)cc1,0.2,-1.2,-1.2,36.9*
Oc1ccc(O)c(C=NNC(=S)NC2CC3CC2C2C=CCC32)c1 (centres undefined),-0.2,i,2.4,31.0*
CCOC(=O)c1cccc(NC(=O)CSc2nc3ccccc3c(=O)n2CCOC)c1,-0.7,0.3,0.2,-7.3
O=C(CCc1ccccc1O)N/N=C/c1ccc(Sc2cccc3cccnc23)o1,-2.5,-0.4,0.0,29.5
COC(=O)CSc1nc2nc(-c3cccs3)cc(C(F)(F)F)c2c(=O)[nH]1,-1.2,i,7.4,-4.4
C[C@@H]1CN([C@@H](C)CO)S(=O)(=O)c2ccc(-c3cccc(F)c3)cc2O[C@H]1CN(C)CC1CC1,0.0,.,.,.
O=C(NC1CCCCC1)N(Cc1cc2cc3c(cc2[nH]c1=O)OCCO3)CC1CCCO1 (centres undefined),0.7,2.1,22.7,36.1*
CN(C)c1ccc(C(=O)c2ccccc2C(=O)O)c(O)c1,0.2,-7.7,1.8,40.7*
CSc1cnc2c(=O)n(C)c(=O)[nH]c2n1,.,-0.1,129.7*,22.6
O=C(Nc1ccc2c(c1)OCO2)N[C@@H]1CC[C@H](CCNC(=O)C2CCCCC2)O[C@@H]1CO,-0.8,.,.,.
Cc1ccc(-n2nc(C)c3c(C)c(CCC(=O)NCc4ccccc4)c(C)nc32)cc1,-0.8,.,3.8,-23.6
